Source: PubChem BioAssay
Only a selection was taken, and hits are over-represented in it overall.
AMPAR-TARP mod: GluA2-stargazin AMPA receptor complex modulation; 3.5% of 40,000 active; O88602+P19491; HEK293 GluA2+stargazin, membrane potential dye (FDSS), glutamate EC50; hits were called plate by plate, in both directions; calls only at 30 µM;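 active means any of four per-well response measures lying three or more SD from its plate-wide compound average, in either direction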
GIRK2 act: Activates human GIRK2-containing potassium channels. P48051. HEK293 GIRK2/NPY4 cells, thallium flux fluorescence. activation (% efficacy), % for hits at 37.5 µM. 34,000 tested, under 10 active. AID 1259324;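 active means primary screen hit, no activity in plain HEK293 cells, and in GIRK2-only cells above 5% efficacy rising with concentration; inactive means the rest, including fluorescent compounds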;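 further: efficacy is normalized control-subtracted fluorescence 15 s after thallium addition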
Target sequence (P48051 whole entry, looked up): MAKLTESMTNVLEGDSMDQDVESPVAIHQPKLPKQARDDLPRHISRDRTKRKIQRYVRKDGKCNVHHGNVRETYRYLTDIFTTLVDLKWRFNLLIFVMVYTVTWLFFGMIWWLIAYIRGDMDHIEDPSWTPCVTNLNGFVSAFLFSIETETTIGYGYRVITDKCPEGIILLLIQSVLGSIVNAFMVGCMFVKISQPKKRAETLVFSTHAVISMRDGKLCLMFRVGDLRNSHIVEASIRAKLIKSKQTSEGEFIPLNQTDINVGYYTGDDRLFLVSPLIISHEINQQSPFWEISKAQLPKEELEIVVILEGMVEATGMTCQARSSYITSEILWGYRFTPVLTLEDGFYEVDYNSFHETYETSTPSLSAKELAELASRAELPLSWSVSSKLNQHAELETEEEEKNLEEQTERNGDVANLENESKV
Calls only; . = inactive; / = not tested or not shown; + = active, no number.

SMILES	AMPAR-TARP mod	GIRK2 act
O=C(NCCOc1ccc2nnc(-c3ccccc3)n2n1)Nc1ccccc1	.	.
COc1ccc(CCNC(=O)CC2CCCCN2S(=O)(=O)c2ccc(F)cc2)cc1 (stereo not drawn)	+	/
Cn1c(=O)c2c(nc(N=Nc3c(O)[nH]c4ccccc34)n2CCc2ccccc2)n(C)c1=O	.	/
CCn1c(=O)c2c(nc3oc(C)c(C)n32)n(C)c1=O	+	.
O=S(=O)(c1cccs1)N1CCN(Cc2nnnn2-c2ccc(F)cc2)CC1	+	.
O=C(Nc1ccc(N2CCCS2(=O)=O)cc1)Nc1ccc(Cl)c(Cl)c1	+	.
O=C(COc1ccc(F)cc1)NCCS(=O)(=O)N1CCN(Cc2ccccc2)CC1	.	.
CN(C)C(CNC(=O)C(=O)Nc1ccc2c(c1)OCCO2)c1cccs1 (stereo not drawn)	.	.
COc1ccc(-c2ccc(C)c(NC(=O)Cc3ccc(OC)c(OC)c3)c2)nn1	.	.
COc1cc(C(=O)Nc2cc3c4c(c2)CC(=O)N4CCC3)cc(OC)c1OC	.	.
COC(=O)c1ccccc1-n1c(=O)c2ccccc2c2ccccc2c1=O	.	/
CCCNC(=O)c1cc(-c2ccc(OC)cc2)nc2c1c(C)nn2C1CCS(=O)(=O)C1 (stereo not drawn)	.	.
O=c1c(O)c(-c2ccccc2)oc2ccccc12	.	/
COc1cc(OC)cc(C(=O)Nc2nnc(-c3ccc(Br)s3)o2)c1	+	.
O=C(Nc1ccc(Nc2ccccc2)cc1)c1ccoc1	+	.
O=C(CCCc1ccccc1)Nc1ccc2c(c1)N(C(=O)C1CCCC1)CC2	/	.
COC(=O)c1ccc(NC(=O)C(=O)NCC(O)(c2cccs2)C2CC2)cc1 (stereo not drawn)	.	.
CCOc1ccc(S(=O)(=O)Nc2ccc3c(c2)CCC(=O)N3Cc2ccccc2)cc1	.	.
Cc1cc(-c2nnc(NC(=O)c3ccc(C(C)(C)C)cc3)o2)nn1C	.	.
Cc1ccnc(Nc2ccc(N3CCN(S(=O)(=O)c4ccc(F)cc4)CC3)nn2)c1	/	.
Cc1ccc(-n2ccnc2N2CCN(C(=O)c3ccc(C)c(C)c3)CC2)cc1	+	.
Cc1nc(-c2ccc(S(=O)(=O)N3CCN(c4ccc(Nc5cccnc5)nn4)CC3)s2)cs1	.	.
CC(C)(C)c1ccc(S(=O)(=O)Nc2ccc3c(c2)N(C(=O)C2CC2)CC3)cc1	+	.
COc1cc(OC)cc(C(=O)Nc2nnc(-c3ccc(C)cc3C)o2)c1	+	/
COc1ccc(NC(=O)Cn2cc(-c3ccccc3)c(N3CCOCC3)n2)cc1	.	.
SMILES	AMPAR-TARP mod	GIRK2 act
COC1CS(=O)(=O)CC1OC (stereo not drawn)	+	/
COc1ccccc1-c1cnn2c(Nc3ccccc3)cc(C)nc12	.	.
COc1ccc(C(=O)Nc2ccc3c(c2)CCC(=O)N3CCC(C)C)c(OC)c1OC	.	/
COc1cc(/C=C/C(=O)NCCc2ccsc2)cc(OC)c1OC	.	.
O=C(NCCc1ccc(F)cc1)Nc1ccc([N+](=O)[O-])cc1	+	/
CCOc1ccc2ccccc2c1C(=O)NCC(c1cccs1)N1CCOCC1 (stereo not drawn)	+	.
COc1ccccc1CCNC(=O)CC1CCCCN1S(=O)(=O)c1ccccc1 (stereo not drawn)	.	/
O=C(c1ccco1)N1N=C(c2ccco2)CC1c1cccc([N+](=O)[O-])c1 (stereo not drawn)	.	.
COc1cc(OC)cc(C(=O)Nc2ccc(N3CCCC3=O)cc2)c1	.	.
COCCNC(=O)C(=O)NCC1(c2cccs2)CC1	.	.
COc1cc(/C=C/C(=O)c2ccc(O)cc2)cc(OC)c1OC	.	/
Cc1ccc(C)c(N2C(=O)N(Cc3ccccc3F)C3CS(=O)(=O)CC32)c1 (stereo not drawn)	+	.
COc1ccccc1-c1nnc(NC(=O)Cc2ccc(SC)cc2)o1	.	/
Cn1c(=O)c2c(nc(N3CCN(Cc4ccccc4)CC3)n2CC(O)COc2ccc(Cl)cc2)n(C)c1=O (stereo not drawn)	+	/
CCCN1C(=O)NC2(CCN(C(=O)Nc3cccc(C(F)(F)F)c3)CC2)C1=O	.	.
Cc1cccc(NC(=O)Cn2cccc(-c3nc(-c4ccc(Br)cc4)no3)c2=O)c1	.	.
CCCC(=O)N(CCN1CCOCC1)c1nc2ccccc2s1	.	/
COC(=O)Cn1c(=O)c2c(nc3n2CCCN3c2ccc(Br)cc2)n(C)c1=O	.	/
CN(C)C(CNC(=O)c1ccc2ccccc2c1)c1cccs1 (stereo not drawn)	.	.
CCc1ccc(NC(=O)C(=O)Nc2ccc([N+](=O)[O-])cc2)cc1	.	/
CN(c1ccc(F)cc1)S(=O)(=O)c1ccsc1-c1nc(-c2ccc(F)cc2)no1	.	.
CC(=O)OCCCCn1c(COc2ccccc2)nc2ccccc21	+	.
CCC(C)Sc1nnc(CNC(=O)C23CC4CC(CC(C4)C2)C3)n1CC (stereo not drawn)	.	.
O=C(Nc1cccc(C(F)(F)F)c1)C1CCCN(C(=O)Nc2cccs2)C1 (stereo not drawn)	+	.
COc1cccc(C(CNC(=O)c2ccc([N+](=O)[O-])cc2)N2CCOCC2)c1 (stereo not drawn)	.	.
SMILES	AMPAR-TARP mod	GIRK2 act
Cc1nc(SCC(=O)N2CCC(C)CC2)c2ccsc2n1	.	/
Cc1cccc(Nc2ccc(N3CCN(C(=O)c4ccccc4)CC3)nn2)n1	/	.
COc1ccc(NC(=O)CC2SC(=O)N(CC(=O)c3ccccc3)C2=O)cc1 (stereo not drawn)	.	.
COc1cccc(-c2nnc3ccc(OCCNC(=O)NC4CCCCC4)nn23)c1	+	.
COc1ccccc1CCNC(=O)CC1CCCCN1S(=O)(=O)c1ccc(Cl)cc1 (stereo not drawn)	+	/
COc1ccccc1-c1nnc(NC(=O)Cc2ccc(S(C)(=O)=O)cc2)o1	+	/
O=C(CS(=O)(=O)c1ccc(Cl)s1)Nc1ccc(Oc2ccccc2)cc1	.	.
CCCN1C(=O)CCc2cc(NC(=O)c3ccc(OCC)c(OCC)c3)ccc21	.	.
COCCNC(=O)NCC1(c2cccs2)CC1	+	.
COCC(=O)N1CCCc2ccc(NC(=O)c3cn(C)nc3OC)cc21	.	.
COc1ccccc1N1CCN(C(=O)CCN2C(=O)c3ccccc3S2(=O)=O)CC1	.	/
COc1cc(-c2nnc(NC(=O)c3ccc(C(C)=O)cc3)o2)cc(OC)c1OC	+	/
O=C(CCn1nc(-c2ccc(Cl)cc2)c2ccccc2c1=O)NC1CCCCC1	+	/
CN1CC(NC(=O)CCC2CCCC2)CC1=O (stereo not drawn)	/	.
O=C(COc1ccccc1)Nc1nonc1-c1ccccc1	.	.
COc1cc([N+](=O)[O-])ccc1NC(=O)c1ccc(=O)n(Cc2cccc(C(F)(F)F)c2)c1	.	.
COc1cccc(C(=O)Nc2nnc(-c3ccc(Br)s3)o2)c1	.	.
CCn1nnc2c(NCc3cccc(OC)c3)ncnc21	.	.
CCN1CCN(c2nc3c(c(=O)n(C)c(=O)n3C)n2CC(O)COc2ccccc2)CC1 (stereo not drawn)	.	/
